From PubChem BioAssay (NCATS)
Inconclusive results are not listed. A call without a number means that no potency is given here. Active and inactive are the calls of the source. Calls follow the shape of the dose curve; as a rule, active = well fitted cell-killing curve with a large enough effect; inconclusive = small, poorly fitted or top-dose-only effect, or effect the other way; inactive = no such curve, though single readings can be large or run the other way.

Columns and labels:
[1] = Quantitative High-Throughput drug screen in 47 multiple myeloma cell lines against the NCATS MIPE library collection: XG6_PLB cell viability assay (AID 1919865); also: nearly all actives have a fitted effect of over 40% in size
Outline: (§1)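 500 cells/well per myeloma line exposed to pinned MIPE 4.0 compounds for 48 h at 37 °C, 5% CO2. Viability read as ATP by CellTiter-Glo luminescence, normalised to DMSO-only (100%) and media-only (0%) wells.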

[2] = Quantitative High-Throughput drug screen in 47 multiple myeloma cell lines against the NCATS MIPE library collection: XG1_PLB cell viability assay (AID 1919866); also: nearly all actives have a fitted effect of over 35% in size
Outline: as §1

[3] = Quantitative High-Throughput drug screen in 47 multiple myeloma cell lines against the NCATS MIPE library collection: PE2_PLB cell viability assay (AID 1919869); also: nearly all actives have a fitted effect of over 35% in size
Outline: as §1

[4] = Quantitative High-Throughput drug screen in 47 multiple myeloma cell lines against the NCATS MIPE library collection: PCM6_Riken cell viability assay (AID 1919870); also: nearly all actives have a fitted effect of over 30% in size
Outline: as §1

[5] = Quantitative High-Throughput drug screen in 47 multiple myeloma cell lines against the NCATS MIPE library collection: OPM2_DSMZ cell viability assay (AID 1919872); also: nearly all actives have a fitted effect of over 30% in size
Outline: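 Primary qHTS used for cherry-picking: cells at 500/well, library compounds for 48 h (37C, 5% CO2), luminescent ATP assay.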

[6] = Quantitative High-Throughput drug screen in 47 multiple myeloma cell lines against the NCATS MIPE library collection: KMS11_JCRBsus cell viability assay (AID 1919873); also: nearly all actives have a fitted effect of over 50% in size
Outline: as §1

[7] = Quantitative High-Throughput drug screen in 47 multiple myeloma cell lines against the NCATS MIPE library collection: RPMI8226_ATCC cell viability assay (AID 1919871); also: nearly all actives have a fitted effect of over 30% in size
Outline: as §1

[8] = Quantitative High-Throughput drug screen in 47 multiple myeloma cell lines against the NCATS MIPE library collection: UTMC2_PLB cell viability assay (AID 1919868); conditions: CellTiter-Glo ATP luminescence, 48 h; viability (% of DMSO control): at 45.8 µM (top of the series); also: nearly all actives have a fitted effect of over 55% in size
Outline: as §1

[9] = Quantitative High-Throughput drug screen in 47 multiple myeloma cell lines against the NCATS MIPE library collection: KMS28BM_JCRB cell viability assay (AID 1919874); also: nearly all actives have a fitted effect of over 35% in size
Outline: as §1

[10] = Quantitative High-Throughput drug screen in 47 multiple myeloma cell lines against the NCATS MIPE library collection: VP6_DJ cell viability assay (AID 1919867); also: nearly all actives have a fitted effect of over 40% in size
Outline: as §1
Potency is read from the fitted curve at half-maximal effect.

Structure (SMILES)	Potency [1]	Potency [2]	Potency [3]	Potency [4]	Potency [5]	Potency [6]	Potency [7]	Potency [8]	Potency [9]	Potency [10]
NC(=O)c1ncn([C@@H]2O[C@H](CO)[C@@H](O)[C@@H]2O)n1	inactive	inactive	inactive	inactive	inactive	inactive	–	–	–	–
COc1cc(F)c(C(C)C)cc1-c1ccc(C(F)(F)F)cc1CN1C(=O)O[C@H](c2cc(C(F)(F)F)cc(C(F)(F)F)c2)[C@@H]1C	20.9 µM (active)	26.4 µM (active)	–	23.5 µM (active)	inactive	inactive	1.66 µM (active)	–	–	–
COc1cc2nccc(Oc3ccc(NC(=O)Nc4ccc(F)cc4F)c(F)c3)c2cc1OC	inactive	inactive	–	inactive	4.69 µM (active)	2.09 µM (active)	–	inactive	1.05 µM (active)	–
C#CCN(C)CC1=Cc2ccccc2Oc2ccccc21	inactive	inactive	inactive	inactive	inactive	–	inactive	–	inactive	–
CC(=O)OCC(=O)[C@@]12OC(C)(C)O[C@H]1C[C@H]1[C@@H]3C[C@H](F)C4=CC(=O)C=C[C@]4(C)[C@@]3(F)[C@@H](O)C[C@@]12C	inactive	inactive	–	inactive	inactive	0.0166 µM (active)	0.0083 µM (active)	–	inactive	–
CC(C)(CO)[C@@H](O)C(=O)NCCC(=O)O	20.9 µM (active)	inactive	inactive	16.6 µM (active)	inactive	inactive	–	–	inactive	–
N#CC(=C1Nc2ccccc2S1)c1ccnc(OCc2ccc(CN3CCOCC3)cc2)n1	1.18 µM (active)	1.18 µM (active)	5.26 µM (active)	–	–	1.05 µM (active)	20.9 µM (active)	–	–	–
CCOC(=O)[C@@H](N)CCC(=O)N[C@@H](CSCc1ccccc1)C(=O)N[C@@H](C(=O)OCC)c1ccccc1	11.8 µM (active)	23.5 µM (active)	20.9 µM (active)	–	–	inactive	–	23.5 µM (active)	inactive	–
O=C(NCCCCN1CCOCC1)c1cc2ccccc2o1	inactive	inactive	–	inactive	inactive	inactive	inactive	–	–	–
CCOC(=O)[C@H]1O[C@H]1C(=O)N[C@@H](CC(C)C)C(=O)NCCC(C)C	6.62 µM (active)	inactive	inactive	5.9 µM (active)	inactive	inactive	–	–	inactive	–
O=C(O)C1=CC(O)C(O)[C@H](O)C1 (some centres not stated)	inactive	inactive	inactive	–	inactive	inactive	inactive	–	inactive	–
CNC(=O)[C@H](Cc1ccccc1)NC(=O)[C@H](CC(C)C)[C@H](CSc1cccs1)C(=O)NO	7.43 µM (active)	9.35 µM (active)	16.6 µM (active)	13.2 µM (active)	18.7 µM (active)	–	–	–	–	–
CN(C)N=Nc1nc[nH]c1C(N)=O	5.26 µM (active)	2.64 µM (active)	–	inactive	inactive	inactive	inactive	–	–	–
O=C(O)CCNc1cc(N2CCc3ccccc3CC2)nc(-c2ccccn2)n1	inactive	20.9 µM (active)	inactive	–	inactive	inactive	inactive	–	–	–
CN[C@H]1[C@@H](O[C@@H]2[C@H](O[C@@H]3[C@@H](O)[C@@H](O)[C@@H](N=C(N)N)[C@@H](O)[C@@H]3N=C(N)N)O[C@H](C)[C@@]2(O)C=O)O[C@@H](CO)[C@@H](O)[C@H]1O	inactive	inactive	inactive	inactive	inactive	inactive	inactive	–	–	–
CC=C1C2C=C(C)CC1(N)c1ccc(=O)[nH]c1C2 (configuration not stated)	inactive	inactive	inactive	–	inactive	inactive	–	–	–	–
OC[C@H]1O[C@@H](O[C@H]2[C@@H](O)[C@@](O)(CO)O[C@@H]2CO)[C@H](O)[C@@H](O)[C@@H]1O	inactive	3.72 µM (active)	–	–	inactive	inactive	inactive	inactive	–	–
O[C@@H](COc1cccc2ncccc12)CN1CCN(C2c3ccccc3[C@@H]3[C@H](c4ccccc42)C3(F)F)CC1 (some centres not stated)	7.43 µM (active)	7.43 µM (active)	16.6 µM (active)	10.5 µM (active)	inactive	4.18 µM (active)	20.9 µM (active)	–	–	–
CC(NCCc1ccc(O)cc1)C(O)c1ccc(O)cc1 (configuration not stated)	inactive	inactive	inactive	inactive	inactive	inactive	inactive	–	inactive	–
CO[C@H]1O[C@@H]2O[C@@]3(C)CC[C@@H]4[C@@H](C)CC[C@@H]([C@H]1C)[C@@]24OO3	2.64 µM (active)	2.96 µM (active)	–	inactive	inactive	inactive	0.833 µM (active)	–	–	–
CCCCC[C@H](O)C=C[C@H]1[C@H](O)CC(=O)[C@H]1CCCCCCC(=O)O	inactive	inactive	–	inactive	inactive	–	0.105 µM (active)	–	–	–

Structure (SMILES)	Potency [1]	Potency [2]	Potency [3]	Potency [4]	Potency [5]	Potency [6]	Potency [7]	Potency [8]	Potency [9]	Potency [10]
N=C1SC(=Cc2ccc(-c3ccc4c(c3)C(=O)NC4=O)o2)C(=O)N1c1ccc(Br)cc1	1.66 µM (active)	2.35 µM (active)	2.09 µM (active)	–	2.64 µM (active)	–	3.32 µM (active)	–	inactive	–
CCC=CC[C@H]1C(=O)CC[C@@H]1CC(=O)OC	inactive	inactive	–	inactive	inactive	inactive	–	–	inactive	–
COc1cc2c(cc1OC)CC(=O)N(CCCN(C)C[C@H]1Cc3cc(OC)c(OC)cc31)CC2	inactive	inactive	–	inactive	inactive	–	11.8 µM (active)	–	inactive	–
COc1ccc(CCC(=O)Nc2nc3ccc(Cl)cc3s2)cc1OC	23.5 µM (active)	16.6 µM (active)	23.5 µM (active)	–	inactive	–	–	–	–	–
CC(C)N(CCCNC(=O)Nc1ccc(C(C)(C)C)cc1)C[C@H]1O[C@@H](n2cc(Br)c3c(N)ncnc32)[C@H](O)[C@H]1O	20.9 µM (active)	23.5 µM (active)	–	23.5 µM (active)	23.5 µM (active)	18.7 µM (active)	–	–	–	–
COc1c(C)c2c(c(O)c1CC=C(C)CCC(=O)O)C(=O)OC2	3.32 µM (active)	–	3.32 µM (active)	inactive	11.8 µM (active)	–	7.43 µM (active)	–	2.64 µM (active)	5.9 µM (active)
CN(C(Cc1ccc(OS(=O)(=O)c2cccc3cnccc23)cc1)C(=O)N1CCN(c2ccccc2)CC1)S(=O)(=O)c1cccc2cnccc12 (configuration not stated)	13.2 µM (active)	–	–	–	–	–	5.26 µM (active)	6.62 µM (active)	14.8 µM (active)	3.72 µM (active)
CSc1cccc(Nc2ncc3cc(-c4c(Cl)cccc4Cl)c(=O)n(C)c3n2)c1	0.118 µM (active)	–	–	0.187 µM (active)	1.32 µM (active)	0.187 µM (active)	2.35 µM (active)	0.0166 µM (active)	–	0.118 µM (active)
c1ccc(CNc2nc(N3CCOc4ccccc43)nc3c2CCCC3)cc1	inactive	inactive	–	inactive	–	–	–	–	inactive	–
CN(C)c1ccccc1CN1CCCN(Cc2ccccc2N(C)C)C1c1ccncc1	16.6 µM (active)	–	18.7 µM (active)	–	–	–	–	–	inactive	18.7 µM (active)
O=c1cc(-c2ccc(O)c(O)c2)oc2cc(O)cc(O)c12	14.8 µM (active)	–	–	inactive	–	inactive	inactive	–	inactive	11.8 µM (active)
COc1ccc(-c2oc3c(CC=C(C)C)c(O)cc(O)c3c(=O)c2O)cc1	6.62 µM (active)	–	inactive	7.43 µM (active)	inactive	inactive	20.9 µM (active)	–	3.72 µM (active)	5.26 µM (active)
COc1cc2nccc(Oc3ccc(NC(=O)Nc4cc(C)on4)c(Cl)c3)c2cc1OC	0.118 µM (active)	1.66 µM (active)	–	–	–	–	23.5 µM (active)	–	–	–
CC1=C(C(=O)Nc2cc3cn[nH]c3cc2F)C(c2ccc(C(F)(F)F)cc2)CC(=O)N1 (configuration not stated)	inactive	–	inactive	10.5 µM (active)	inactive	inactive	inactive	8.33 µM (active)	inactive	–
O=C1NC(=O)C(=Cc2ccc(-c3ccc(F)cc3O)o2)S1	2.35 µM (active)	–	7.43 µM (active)	–	inactive	–	9.35 µM (active)	–	inactive	2.96 µM (active)
COc1ccc(Cn2ccc3ccc(C(=O)NO)cc32)cc1	14.8 µM (active)	–	–	–	inactive	–	–	–	inactive	9.35 µM (active)
CC[C@@H]([C@H](C)O)n1ncn(-c2ccc(N3CCN(c4ccc(OCC5CO[C@@](Cn6cncn6)(c6ccc(F)cc6F)C5)cc4)CC3)cc2)c1=O (some centres not stated)	20.9 µM (active)	–	10.5 µM (active)	–	–	–	–	–	–	23.5 µM (active)
Clc1ccc(COC(Cn2ccnc2)c2ccc(Cl)cc2Cl)c(Cl)c1 (configuration not stated)	18.7 µM (active)	–	–	20.9 µM (active)	–	23.5 µM (active)	–	–	20.9 µM (active)	18.7 µM (active)
CC(C)C[C@@H](C(=O)N[C@H](C(=O)OC1CCCC1)c1ccccc1)[C@H](O)C(=O)NO	14.8 µM (active)	–	29.6 µM (active)	18.7 µM (active)	–	18.7 µM (active)	–	16.6 µM (active)	20.9 µM (active)	16.6 µM (active)
C[C@H](c1ccc(F)cc1CCCC(=O)O)N(c1cc(F)ccc1F)S(=O)(=O)c1ccc(Cl)cc1	2.64 µM (active)	–	–	6.62 µM (active)	3.32 µM (active)	–	–	14.8 µM (active)	16.6 µM (active)	3.72 µM (active)
